For 16 compounds, growth inhibition results are on record in PubChem BioAssay (NCI).

The panel holds about 79,000 compounds, 15% with a hit somewhere; the sample as a whole holds those more often. Values without a mark were called inactive. Calls of active or inactive are those of the source. Cut-off read from the data, not from the text of the source: active = growth inhibition above about 70%; inactive = the rest.

The nature of this assay: NCI Yeast Anticancer Drug Screen. Data for the mec2-1 strain (AID 157). Conditions: S. cerevisiae mec2-1 strain, at 50.0 µM (retest, dose inferred, filed as 5.0), hits give high values. The gist of the method: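 Growth inhibition is read against vehicle-treated controls after compound exposure of the mec2-1 yeast strain, which is defective in DNA damage repair or cell cycle control.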
As for `CCOC(=O)/C=C(\CC(=O)OCC)C(=O)OCC`, the growth inhibition is -8%.

For the compound `Cc1cc(Cl)cc2c1NC(=O)C2(O)C(C)C(=O)c1ccc(Cl)cc1` (stereo unspecified), the growth inhibition is 71% (active).

With `C=CS(=O)(=O)c1ccc([N+](=O)[O-])cc1`, the growth inhibition was 99% (active).

Consider `Oc1cc(Br)ccc1/C=N/Nc1ccccn1`, for which the growth inhibition is 60%.

In the case of `CC(C)C(CC(C)(C)C)OC(=O)Nc1cccc2ccccc12` (stereo unspecified), the growth inhibition is 98% (active).

For the compound `CC(=O)[O-].O=C(N/N=C/c1ccccc1[O-])c1ccccc1.[Zn+2]`, the growth inhibition is 89% (active).

Consider `COc1cc(C2C(C(=O)Nc3ccc(Cl)c(Cl)c3)=C(C)NC(C)=C2C(=O)Nc2ccc(Cl)c(Cl)c2)ccc1O`, for which the growth inhibition was -4%.

As for `[Ce+3].[Cl-].[O-]/N=C(\c1ccccc1)c1ccccn1.[O-]/N=C(\c1ccccc1)c1ccccn1.[O-]/N=C(\c1ccccc1)c1ccccn1`, the growth inhibition was 76% (active).

As for `CCCCCCCCN1C(=O)c2ccccc2S1(=O)=O`, the growth inhibition was 96% (active).

Turning to `CC(=O)N(C1=C(Cl)C(=O)c2ccccc2C1=O)c1ccc(C)cc1`, the growth inhibition was 100% (active).

Regarding `COc1ccc(Cl)c(-c2cc(OC)c(N=N/C(=N/Nc3ccc([N+](=O)[O-])cc3)c3ccc([N+](=O)[O-])cc3)cc2Cl)c1`, the growth inhibition is 4%.

As to `CCOC(=O)CSC(=S)N1CCOCC1`, the growth inhibition was -10%.

Consider `CC1(C)COC(c2cccc(C(O)c3ccc(Cl)cc3)c2)=N1` (stereo unspecified), for which the growth inhibition was 99% (active).

For the compound `COc1ccc(/C=C/C(C(=O)O)C(=O)O)cc1`, the growth inhibition is 84% (active).

Take `COc1ccc2c(Cc3ccc(O)cc3)cncc2c1O`: the growth inhibition is 26%.

In the case of `COC1=CC23C=CC1[C@@H](c1ccccc1)C2=C(C)C(=O)N3C(=O)NC1CCCCC1` (stereo partly specified), the growth inhibition is -4%.
